Only some compounds are listed: those with a hit (about 19% of all), similar ones and a draw of the others.
TDP1 inh: inhibitors of human tyrosyl-DNA phosphodiesterase TDP1; 0.28% of 350,000 active; recombinant TDP1, AlphaScreen DNA substrate cleavage; Q9NUW8; Potency, µM (series often up to 130 µM), for the others: top-dose activity change, negative = inhibition, hits mostly inhibitors; note: potency is the fitted concentration of half-maximal effect; nearly all actives have a fitted effect of over 40% in size
Target sequence (Q9NUW8 whole entry, looked up): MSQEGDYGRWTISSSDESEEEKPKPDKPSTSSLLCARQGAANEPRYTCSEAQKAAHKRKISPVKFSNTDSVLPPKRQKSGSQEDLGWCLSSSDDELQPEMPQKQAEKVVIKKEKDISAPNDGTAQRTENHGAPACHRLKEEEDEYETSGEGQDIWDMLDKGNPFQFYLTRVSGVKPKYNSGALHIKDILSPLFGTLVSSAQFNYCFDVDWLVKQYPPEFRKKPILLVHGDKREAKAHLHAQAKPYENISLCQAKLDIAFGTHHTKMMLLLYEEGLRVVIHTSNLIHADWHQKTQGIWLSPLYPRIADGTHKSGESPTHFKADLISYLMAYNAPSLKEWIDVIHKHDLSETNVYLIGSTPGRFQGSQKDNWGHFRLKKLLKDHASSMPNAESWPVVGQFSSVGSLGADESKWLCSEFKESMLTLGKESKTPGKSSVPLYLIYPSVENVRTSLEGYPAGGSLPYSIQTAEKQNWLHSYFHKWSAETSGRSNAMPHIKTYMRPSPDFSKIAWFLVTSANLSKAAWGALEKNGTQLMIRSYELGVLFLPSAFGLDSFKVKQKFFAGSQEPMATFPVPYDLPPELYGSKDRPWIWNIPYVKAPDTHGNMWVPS
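AlphaScreen read-out: signal falls as enzyme removes the 3' tyrosine-FITC from a 5'-biotinylated DNA oligo (15 nM, 5 min, RT). Enzyme was E. coli-made recombinant Tdp1 at 1 nM, exposed to compound for 15 min beforehand; beads 10 ug/ml, 10 min.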
Giardia killer: Giardia lamblia killing; Giardia lamblia trophozoite viability; activity change, % at 7.66 µM, hits read low; 0.15% of 340,000 active; AID 540267; in the data active = activity change below about -80%; inconclusive = between about -30% and that limit;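 note: parasites exposed to compound for two days anaerobically before the ATP read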
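Trophozoite viability was measured as ATP-dependent luminescence, read 15-30 min after reagent addition. Before that, parasites at 100 cells/well were exposed to compounds for 48 h, anaerobically, at 37 deg C.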
ELG1 repair inh: blocks ELG1-dependent DNA repair in HEK293T cells | AID 504467 | HEK293T ELG1-luciferase reporter, luminescence, 16 h; DNA damage induced by 5-fluorouridine | Potency, µM (titrated, usually from 46.1 µM), inactives show at the top dose activity change, negative = inhibition, hits mostly inhibitors | 2.3% of 330,000 active; note: potency is the fitted concentration of half-maximal effect; nearly all actives have a fitted effect of over 55% in size
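Luminescence from the luciferase reporter, measured 30 min after ONE-Glo reagent at room temperature, was the read-out. Beforehand, 2,000 cells per well were exposed for 16 hr at 37 °C to 5-fluorouridine together with compound or vehicle.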
DT40 TDP1 no CPT: qHTS for Inhibitors of human tyrosyl-DNA phosphodiesterase 1 (TDP1): qHTS in cells in absence of CPT; AID 686978, 2013; 15% of 420,000 active; DT40 Tdp1-/- hTDP1 cells, no CPT, ATP luminescence, 48 h; Potency, µM (top dose mostly 46.2 µM), for inactives: at the highest dose activity change, negative = growth inhibition, actives largely listed as inhibitors; note: potency is the fitted concentration of half-maximal effect; nearly all actives have a fitted effect of over 55% in size
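Chicken DT40 Tdp1-/- cells complemented with human TDP1, screened without camptothecin (DMSO vehicle only), 400 cells/well. Compounds pin-transferred, cells incubated at 37 °C for at least 48 hr. Growth read as ATP-dependent luminescence (CellTiter-Glo, 30 min at RT).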
IL-1B inflam inh: inflammasome signaling inhibition, IL-1 beta readout; THP-1 LPS/ATP IL-1B secretion, AlphaLISA, 16 h; stronger effect = lower value; activity change, % at 57.5 µM; 4.7% of 360,000 active; AID 743279; in the data active = activity change below about -50%; inconclusive = mostly about -30% to -49%
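THP-1 cells pretreated 1 hr with compounds (up to 57.5 uM final), then stimulated with LPS (250 ng/mL final) plus ATP (1.25 mM final); secreted IL-1B measured by AlphaLISA after 16 hr, decreased signal indicating inhibition.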
TDP1 cell CPT: growth inhibition of DT40 Tdp1-/-;hTDP1 cells with camptothecin (screen for TDP1 inhibitors) | AID 686979 | Potency, µM (highest dose often 46.2 µM), inactives show at the highest dose activity change, negative = growth inhibition, usual class: inhibitors | 12% of 420,000 active | chicken DT40 Tdp1-/-;hTDP1 cells + 20 nM CPT, ATP luminescence, 48 h; note: potency is the fitted concentration of half-maximal effect; nearly all actives have a fitted effect of over 55% in size
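Cell growth measured by CellTiter-Glo luminescence after a minimum 48 h, 37 C compound exposure with 20 nM CPT in Tdp1-knockout DT40 cells stably expressing hTDP1, seeded 400/well; qHTS titration format.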
Numbers without * were called inactive; ? = inconclusive; nt = no result given; [ ] = dose if it differs, or a comment. Unless noted, calls come from the whole dose curve; as a rule, active = well fitted curve in the direction sought with a large enough effect; inconclusive = small, poorly fitted or top-dose-only effect, or another doubt; inactive = no such curve, though single readings can be large; an effect the other way counts as inactive or inconclusive. % is set by controls: 0 for no effect and ±100 for the full control effect.

SMILES	TDP1 inh	Giardia killer	ELG1 repair inh	DT40 TDP1 no CPT	IL-1B inflam inh	TDP1 cell CPT
O=C(Nc1cccc(OC(F)(F)F)c1)C1Cc2c(-c3ccccc3Oc3ccccc3)ccnc2O1 (stereo unspecified)	nt	nt	nt	?	-11	?
COc1cccc(Cn2c(=O)c(C)nc3cnc(Oc4cccc(Cl)c4)nc32)c1	nt	nt	nt	23µM*	nt	-33%
CCOc1ccc(Oc2ccc(NC(=O)[C@@H](NC(N)=O)[C@@H](C)CC)cc2)cc1	1%	16	?	22%	-6	4%
Cc1ccc(N(Cc2cc3cc(C)ccc3[nH]c2=O)C(=O)c2cccs2)cc1	-3%	-13	-5%	23µM*	11	?
CC(C)c1ccccc1Oc1c(C(F)(F)F)oc2c(CN3CCN(C)CC3)c(O)ccc2c1=O	nt	nt	nt	-5%	nt	-19%
CCOc1ccc(NC(=O)c2c(NC(=O)CNCCN3CCOCC3)sc3c2CCC3)cc1	9%	-13	?	15µM*	-11	?
CCOc1ccc(NC(=O)CC2C(=O)N(c3cccc(C)c3)C(=O)N2CCC2=CCCCC2)cc1 (stereo unspecified)	6%	nt	nt	23µM*	nt	?
COc1ccc(C)cc1Nc1n[n+](-c2ccccc2)c(-c2ccc(C(=O)O)cc2)s1	nt	7	7%	-9%	39	-7%
CCc1ccc(C(=O)Cn2ncc(Cl)c(Cl)c2=O)cc1	3%	11	-12%	2.9µM*	-116*	3.7µM*
O=C(c1ccc2c(c1)OCO2)N1CCC2(CC1)Oc1ccc(Cl)cc1C(=O)C21CC(c2ccccc2)=NO1 (stereo unspecified)	1%	18	-4%	-16%	-12	-4%
Clc1cccc(Nc2nc(-c3cccnc3)cs2)c1	5%	1	?	?	-10	?
CCCN(CCC)Cc1c(C(=O)N/N=C/c2c[nH]c3ccccc23)nnn1-c1nonc1N	-4%	10	14%	-6%	?	-20%
CCOC(=O)C1(Cc2ccc(OC)cc2)CCN(S(C)(=O)=O)CC1	0%	5	-19%	-6%	19	-12%
CCNc1ncc2nc(-c3ccccc3)c(=O)n(Cc3ccc(F)cc3)c2n1	nt	nt	nt	-16%	nt	0%
CN(C)c1ccc(NC(=O)CN2C(=O)c3ccccc3Sc3ccc(C(=O)N4CCCC4)cc32)cc1	8%	nt	nt	?	nt	?
O=C(CSc1nc2ccccc2c(=O)n1Cc1ccco1)c1ccc(F)cc1	-1%	2	?	23µM*	0	12µM*
Cc1ccc(-c2nc(-c3cc4cccc(OCc5ccc(F)cc5)c4oc3=O)no2)cc1	3%	nt	nt	18µM*	nt	?
COc1ccc(CN(C)C(=O)/C=C/c2ccc(S(=O)(=O)N3CCCCCC3)cc2)cc1	1%	-10	?	23µM*	?	?
Cc1ccc(SCC(=O)N2CCN(c3ccccn3)CC2)cc1	1%	2	?	-12%	23	-29%
Cc1cc2nc(/N=C(\N)NC(=O)N3c4ccccc4Sc4ccccc43)nc(C)c2cc1C	6%	0	-2%	15µM*	-7	?
CN[C@@H]1[C@H](O[C@@H]2O[C@H](C)[C@@](O)(CO)[C@H]2O[C@H]2[C@H](O)[C@H](O)[C@H](N=C(N)N)[C@@H](O)[C@@H]2N=C(N)N)O[C@@H](CO)[C@H](O)[C@H]1O	17%	nt	nt	nt	nt	nt
COc1ccc(-c2c(NC(=O)c3ccco3)oc3c(C)cccc3c2=O)cc1	2%	-20	?	-11%	4	-24%
CN(CCC#N)C(=O)CC(Cc1ccccc1)C1CCOC(C)(C)C1 (stereo unspecified)	nt	2	?	19%	0	5%
CCCc1c(C(=O)NNc2ccccc2OC)cnn1-c1ccccc1	7%	-14	8%	-18%	-52*	-19%
Nc1ccc2nc(-c3ccccc3)c(-c3ccccc3)nc2c1	-3%	4	-2%	21µM*	31	?
SMILES	TDP1 inh	Giardia killer	ELG1 repair inh	DT40 TDP1 no CPT	IL-1B inflam inh	TDP1 cell CPT
COc1cc(Cl)c(NS(=O)(=O)c2ccc3[nH]c(=O)ccc3c2)c(OC)c1	5%	nt	nt	?	nt	6%
O=S(=O)(c1ccccc1)c1nc(-c2ccco2)oc1NCc1ccccc1	10%	13	?	-16%	2	-10%
O=[N+]([O-])c1cccc(-c2cc3cccc[n+]3cc2-c2cccc([N+](=O)[O-])c2)c1	3%	1	-11%	-12%	18	-10%
CCOC(=O)c1cnc(Nc2nc3ccccc3o2)nc1CSC(=S)N(CC)CC	5%	?	?	0.15µM*	-4	0.15µM*
CCCN1C(=O)/C(=C/c2ccc(C)o2)SC1=Nc1ccc(OCC)cc1	9%	11	-1%	?	-10	?
CC1=NN(C(N)=S)C(=O)C1N=Nc1ccc(O)cc1 (stereo unspecified)	-8%	-5	2%	26µM*	49	-20%
O=C(OCc1nnc(-c2ccccc2)o1)c1ccc(S(=O)(=O)NCc2ccco2)cc1	-3%	12	10%	23µM*	0	?
Cn1c(=O)c(CCc2ccccc2)nc2cnc(Oc3ccccc3)nc21	nt	nt	nt	?	nt	-20%
Cc1ccc2cc3cc(C(=O)N4CC(C)CC(C)C4)oc3nc2c1 (stereo unspecified)	1%[56.1 µM]	11	?	23µM*	-53*	?
CCOc1cc(C2NC(=O)CCC2[N+](=O)[O-])cc(Br)c1OC (stereo unspecified)	nt	5	-4%	?	10	?
O=C(Nc1ccc(F)cc1)c1cccn1-c1nnc(N2CCCCC2)s1	0%	nt	nt	?	nt	?
CC(=O)Nc1cncc(-c2cccc(C(=O)N3CCOCC3)c2)n1	nt	nt	nt	6.5µM*	-3	-37%
O=C1CN(C(=O)c2cccc(Br)c2)C(c2ccccc2)c2cc(Cl)ccc2N1 (stereo unspecified)	5%	nt	nt	?	nt	5.2µM*
Cc1cccc(Oc2nc3c(C)cccn3c(=O)c2/C=C(\C#N)c2nc3ccccc3[nH]2)c1	3%	nt	nt	-5%	nt	-13%
COc1ccc(OC)c(CC(=O)N2CCc3cc(OC)c(OC)cc3C2)c1	nt	-17	-8%	?	-2	0.13µM*
C(=N\n1cnnc1)/c1ccc(OCc2ccccc2)cc1	0%	3	?	-4%	30	-15%
